# Laboratory results from PubChem BioAssay (EPA / NIEHS).
# Calls of active or inactive are those of the source. The calls were made as follows: active = hit-call score of the fitted dose curve at least 0.9, where 1 is the maximum; inactive = score below 0.9. Peptide text beside a SMILES is read from it.
# How the values were obtained:
# [1] = ATG_GLI_CIS: Attagene CIS-FACTORIAL HepG2 Assay for human Zinc Finger Protein GLI1 (AID 2282945); conditions: HepG2, Attagene cis-factorial reporter mRNA, GLI element; actives raise or lower the signal
# Procedure, shortened: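 Transiently transfected HepG2 cells report endogenous transcription factor activity via cis-element-driven reporter units. After 24 h compound exposure, reporter mRNA was measured by RT-PCR with capillary electrophoresis; bidirectional fitting against DMSO baseline.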
# [2] = molecular target: Bile acid receptor (Homo sapiens) (UniProt Q96RI1); assay: ATG_IR1_CIS: Attagene CIS-FACTORIAL HepG2 Assay for human Nuclear Receptor Subfamily 1 Group H Member 4 (NR1H4), IR1 submotif (AID 2282946); conditions: IR1 reporter transcription, actives raise or lower the signal
# Procedure, shortened: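 HepG2 cells transiently transfected with multiple cis-promoter-driven reporter units to measure endogenous transcription factor activity; 24 h exposure. Reporter mRNA read by RT-PCR, FAM labelling, HpaI digestion and capillary electrophoresis. Bidirectional fit versus DMSO.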
# [3] = ATG_GRE_CIS: Attagene CIS-FACTORIAL HepG2 Assay for human Glucocorticoid Response Elements (GRE) (AID 2282947); conditions: HepG2 GRE cis-reporter, Attagene multiplex mRNA; actives raise or lower the signal
# Procedure, shortened: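 Endogenous transcription factor activity is read through cis-element reporter constructs transiently transfected into HepG2 cells. After 24 h treatment, labelled RT-PCR products are resolved by capillary electrophoresis; DMSO sets baseline for bidirectional curve fitting.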
# [4] = ATG_ISRE_CIS: Attagene CIS-FACTORIAL HepG2 Assay for human Interferon Regulatory Factor 1 (IRF1) binding to an Interferon-Stimulated Response Element (ISRE) (AID 2282948); conditions: HepG2 ISRE cis-reporter (Attagene), mRNA transcription readout; actives raise or lower the signal
# Procedure, shortened: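 Transfected HepG2 (multiple reporter transcription units, cis elements) dosed 24 h. RNA → oligo(dT) RT → PCR → 6-FAM primer extension → HpaI → CE. DMSO = negative control/baseline.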
# [5] = ATG_M_32_CIS: Attagene CIS-FACTORIAL HepG2 Assay for M32 Transcription Factor (Internal Marker) (AID 2282949); conditions: HepG2 Attagene cis-factorial M32 reporter, mRNA; actives raise or lower the signal;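 also: background control marker of the multiplexed CIS panel rather than a real target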
# Procedure, shortened: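 Following 24 h chemical exposure of HepG2 cells transiently expressing cis-promoter reporter constructs, reporter transcript levels were determined by RT-PCR with fluorescent labelling and capillary electrophoresis, then fitted bidirectionally against DMSO.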
# [6] = ATG_M_06_CIS: Attagene CIS-FACTORIAL HepG2 Assay for M06 Transcription Factor (Internal Marker) (AID 2282950); conditions: HepG2 Attagene CIS-FACTORIAL M06 internal marker reporter; actives raise or lower the signal
# Procedure, shortened: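 Measured 24 h post-dosing in transiently transfected HepG2 cells, this internal-marker endpoint reports reporter mRNA via RT-PCR with fluorescent primer extension and capillary electrophoresis. DMSO served as negative control and baseline for bidirectional fitting.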
# [7] = molecular target: Hypoxia-inducible factor 1-alpha (Homo sapiens) (UniProt Q16665); assay: ATG_HIF1a_CIS: Attagene CIS-FACTORIAL HepG2 Assay for human Hypoxia Inducible Factor 1 (HIF1A) (AID 2282951); conditions: HepG2 Attagene cis-factorial HIF1a reporter transcription; actives raise or lower the signal
# Procedure, shortened: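 Activity is fitted in both directions relative to DMSO. Reporter transcripts are read by RT-PCR, fluorescent primer extension and capillary electrophoresis after 24 h chemical treatment. The cells are HepG2 carrying transiently transfected cis-element-driven reporter units responding to endogenous factors.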
# [8] = molecular target: Hepatocyte nuclear factor 6 (Homo sapiens) (UniProt Q9UBC0); assay: ATG_HNF6_CIS: Attagene CIS-FACTORIAL HepG2 Assay for human Hepatocyte Nuclear Factor 6 (HNF6) (AID 2282952); conditions: HepG2 Attagene cis-factorial HNF6 reporter transcription; actives raise or lower the signal
# Procedure, shortened: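 HepG2 cells transiently transfected with cis-element-driven multiple reporter transcription units, dosed 24 h; reporter mRNA quantified by RT-PCR, FAM primer extension, HpaI digestion and capillary electrophoresis; bidirectional fit versus DMSO baseline.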
# [9] = molecular target: Heat shock factor protein 1 (Homo sapiens) (UniProt Q00613); assay: ATG_HSE_CIS: Attagene CIS-FACTORIAL HepG2 Assay for human Heat Shock Transcription Factor 1 (HSE) (AID 2282953); conditions: HepG2 HSE cis-reporter, Attagene RNA transcription; actives raise or lower the signal
# Procedure, shortened: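 Reporter mRNA induction in HepG2 is measured 24 h after dosing, using transiently transfected multiplexed cis-regulated reporter units. Signal comes from capillary electrophoresis of labelled RT-PCR products, with DMSO as negative control.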
# [10] = ATG_MRE_CIS: Attagene CIS-FACTORIAL HepG2 Assay for human Metal Responsive Element (MRE) (AID 2282954); conditions: HepG2 MRE cis-reporter transcription, Attagene multiplex; actives raise or lower the signal
# Procedure, shortened: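 Fluorescent reporter fragments separated by capillary electrophoresis give mRNA induction for the MRE unit after 24 h treatment of transfected HepG2 cells. Endogenous transcription-factor activity is read; DMSO serves as negative control and baseline.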
# Chain of Heat shock factor protein 1 (Homo sapiens) (Q00613 whole entry, looked up): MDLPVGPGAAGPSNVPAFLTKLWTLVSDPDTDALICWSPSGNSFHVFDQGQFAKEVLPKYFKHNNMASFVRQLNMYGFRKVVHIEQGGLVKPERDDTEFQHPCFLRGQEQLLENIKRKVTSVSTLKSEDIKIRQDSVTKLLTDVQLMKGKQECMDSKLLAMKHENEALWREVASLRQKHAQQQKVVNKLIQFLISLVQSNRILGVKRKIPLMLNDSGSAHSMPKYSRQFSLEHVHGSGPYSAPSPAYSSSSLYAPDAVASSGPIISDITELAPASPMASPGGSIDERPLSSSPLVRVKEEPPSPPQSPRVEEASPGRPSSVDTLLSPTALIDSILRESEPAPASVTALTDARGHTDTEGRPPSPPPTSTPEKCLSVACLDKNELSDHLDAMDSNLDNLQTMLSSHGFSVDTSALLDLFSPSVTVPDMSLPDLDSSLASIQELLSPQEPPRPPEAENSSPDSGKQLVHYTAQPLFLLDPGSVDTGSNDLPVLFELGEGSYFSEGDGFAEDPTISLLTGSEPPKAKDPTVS
# Chain of Hypoxia-inducible factor 1-alpha (Homo sapiens) (Q16665 whole entry, looked up): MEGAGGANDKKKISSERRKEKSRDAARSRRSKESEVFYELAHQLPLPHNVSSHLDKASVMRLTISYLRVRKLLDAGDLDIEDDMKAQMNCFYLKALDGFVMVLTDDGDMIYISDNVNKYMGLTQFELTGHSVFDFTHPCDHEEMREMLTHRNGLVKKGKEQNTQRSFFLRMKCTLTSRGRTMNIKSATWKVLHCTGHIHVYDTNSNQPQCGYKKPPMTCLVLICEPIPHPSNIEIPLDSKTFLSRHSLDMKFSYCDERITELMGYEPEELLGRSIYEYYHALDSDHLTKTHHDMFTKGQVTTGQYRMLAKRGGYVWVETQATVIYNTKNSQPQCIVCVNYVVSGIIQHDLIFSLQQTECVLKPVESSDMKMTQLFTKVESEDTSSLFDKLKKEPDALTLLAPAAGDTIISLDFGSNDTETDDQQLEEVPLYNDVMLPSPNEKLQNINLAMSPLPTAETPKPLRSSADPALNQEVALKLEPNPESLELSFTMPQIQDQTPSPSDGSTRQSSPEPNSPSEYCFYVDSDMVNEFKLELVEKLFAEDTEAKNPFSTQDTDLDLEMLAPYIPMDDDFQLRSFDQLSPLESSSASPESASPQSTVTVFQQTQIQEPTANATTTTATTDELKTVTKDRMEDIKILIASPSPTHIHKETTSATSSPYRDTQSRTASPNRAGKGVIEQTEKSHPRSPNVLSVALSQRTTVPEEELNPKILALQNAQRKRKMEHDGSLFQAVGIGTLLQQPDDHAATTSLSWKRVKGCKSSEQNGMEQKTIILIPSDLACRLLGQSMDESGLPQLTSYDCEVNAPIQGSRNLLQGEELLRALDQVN
# Chain of Hepatocyte nuclear factor 6 (Homo sapiens) (Q9UBC0 whole entry, looked up): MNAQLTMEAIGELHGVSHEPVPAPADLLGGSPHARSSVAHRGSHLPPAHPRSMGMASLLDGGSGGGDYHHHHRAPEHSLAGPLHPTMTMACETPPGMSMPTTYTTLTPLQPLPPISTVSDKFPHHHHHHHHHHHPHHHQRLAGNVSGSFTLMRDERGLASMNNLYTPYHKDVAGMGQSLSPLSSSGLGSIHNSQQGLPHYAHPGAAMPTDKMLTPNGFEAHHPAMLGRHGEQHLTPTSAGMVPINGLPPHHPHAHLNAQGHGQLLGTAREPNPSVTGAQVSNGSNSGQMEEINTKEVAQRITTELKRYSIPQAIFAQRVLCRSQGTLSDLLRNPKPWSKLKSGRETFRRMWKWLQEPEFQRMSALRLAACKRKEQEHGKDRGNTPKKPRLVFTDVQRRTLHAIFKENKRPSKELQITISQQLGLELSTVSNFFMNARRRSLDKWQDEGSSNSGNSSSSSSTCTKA
# Chain of Bile acid receptor (Homo sapiens) (Q96RI1 whole entry, looked up): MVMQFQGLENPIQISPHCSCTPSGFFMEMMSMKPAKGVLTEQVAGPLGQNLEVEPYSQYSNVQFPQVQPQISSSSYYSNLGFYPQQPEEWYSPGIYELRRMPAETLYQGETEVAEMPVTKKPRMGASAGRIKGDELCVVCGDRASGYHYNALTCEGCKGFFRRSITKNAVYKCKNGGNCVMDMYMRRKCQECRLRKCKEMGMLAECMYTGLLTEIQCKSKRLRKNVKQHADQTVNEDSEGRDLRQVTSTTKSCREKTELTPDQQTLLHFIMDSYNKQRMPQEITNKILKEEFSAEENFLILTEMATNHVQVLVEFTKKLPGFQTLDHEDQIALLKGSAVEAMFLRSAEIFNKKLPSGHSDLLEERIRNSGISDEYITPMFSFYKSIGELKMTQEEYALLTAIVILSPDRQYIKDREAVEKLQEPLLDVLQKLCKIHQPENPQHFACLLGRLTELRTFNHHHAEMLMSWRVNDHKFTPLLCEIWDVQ
SMILES,outcome [1],outcome [2],outcome [3],outcome [4],outcome [5],outcome [6],outcome [7],outcome [8],outcome [9],outcome [10],AC50 [7],AC50 [2],AC50 [5],AC50 [6],AC50 [8],AC50 [9],AC50 [10]
C[N+](C)(C)CCCNS(=O)(=O)C(F)(F)C(F)(F)C(F)(F)C(F)(F)C(F)(F)C(F)(F)C(F)(F)C(F)(F)F,inactive,inactive,inactive,inactive,inactive,inactive,inactive,inactive,inactive,inactive,,,,,,,
CC1OC(=O)C(C)OC1=O (stereo not drawn),inactive,inactive,inactive,inactive,inactive,inactive,,inactive,inactive,inactive,26.6 µM (active),,,,,,
CC(C)=NNC(N)=S,inactive,inactive,inactive,inactive,inactive,inactive,,,inactive,inactive,9.14 µM (active),,,,,,
COC(=O)[C@H](Cc1ccccc1)NC(=O)[C@@H](N)CC(=O)O (H-Asp-Phe-OMe),inactive,inactive,inactive,inactive,inactive,inactive,inactive,inactive,inactive,inactive,,,,,,,
CC(c1cc(C(C)(C)C)cc(C(C)(C)C)c1O)c1cc(C(C)(C)C)cc(C(C)(C)C)c1O,inactive,,inactive,inactive,inactive,inactive,inactive,inactive,inactive,inactive,,1.87 µM (active),,,,,
[Cl][Sc]([Cl])[Cl],inactive,inactive,inactive,inactive,inactive,inactive,inactive,,inactive,inactive,,,,,,,
CCN(CC)c1cccc(C)c1,inactive,inactive,inactive,inactive,inactive,inactive,inactive,inactive,inactive,inactive,,,,,,,
CO[Si](CCCS)(OC)OC,inactive,inactive,inactive,inactive,inactive,inactive,inactive,inactive,inactive,inactive,,,,,,,
Clc1cccnc1,inactive,inactive,inactive,inactive,inactive,inactive,inactive,inactive,inactive,inactive,,,,,,,
CCN1CCCC1=O,inactive,inactive,inactive,inactive,inactive,inactive,inactive,inactive,inactive,inactive,,,,,,,
CCOB(OCC)OCC,inactive,inactive,inactive,inactive,inactive,inactive,inactive,inactive,inactive,inactive,,,,,,,
CCCCCCCCCCCCCCCCCCOS(=O)(=O)O,inactive,,inactive,inactive,,,inactive,,,,,33.4 µM (active),53 µM (active),54.7 µM (active),19.5 µM (active),54 µM (active),23.2 µM (active)
